Hits are enriched below; roughly 1.5% of the tested compounds scored in any of these assays.
PABP FP inh: PABP-poly(A) binding inhibition; PABP-poly(A) RNA binding, fluorescence polarization; actives 1% (n = 290,000); calls only at 35 µM; AID 2014;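 also: calls also rest on retests at 20 µM and on dose response follow-up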
Target sequence (P11940 whole entry, looked up): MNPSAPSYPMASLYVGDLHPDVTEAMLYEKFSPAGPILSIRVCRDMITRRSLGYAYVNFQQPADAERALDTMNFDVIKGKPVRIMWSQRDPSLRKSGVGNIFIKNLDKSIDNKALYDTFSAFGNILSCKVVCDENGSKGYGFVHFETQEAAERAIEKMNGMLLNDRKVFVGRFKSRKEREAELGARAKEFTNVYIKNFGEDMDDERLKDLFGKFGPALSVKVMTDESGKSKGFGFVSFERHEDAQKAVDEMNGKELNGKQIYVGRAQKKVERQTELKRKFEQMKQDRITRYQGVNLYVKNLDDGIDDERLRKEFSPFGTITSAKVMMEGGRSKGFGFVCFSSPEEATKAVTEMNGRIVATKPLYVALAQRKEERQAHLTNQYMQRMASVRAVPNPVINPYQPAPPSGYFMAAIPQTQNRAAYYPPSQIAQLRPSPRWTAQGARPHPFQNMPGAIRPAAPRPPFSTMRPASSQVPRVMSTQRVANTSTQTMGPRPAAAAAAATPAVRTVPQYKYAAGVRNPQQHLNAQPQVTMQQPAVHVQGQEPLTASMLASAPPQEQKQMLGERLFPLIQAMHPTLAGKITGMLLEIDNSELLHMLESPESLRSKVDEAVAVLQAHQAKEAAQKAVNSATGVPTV
eIF4E-4G inh: blocks eIF4E binding to eIF4G. inhibition, % at 21.7 µM. TR-FRET eIF4E-eIF4GI(517-606) binding, 2 h. actives 0.37% (n = 220,000);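 active = inhibition above about 30%, limit read from the data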
eIF4H inh: inhibitors of RNA binding by human eIF4H | Q15056 | eIF4H fluorescence polarization binding assay | inhibition, % at 35 µM | actives 0.94% (n = 290,000);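 also: calls also rest on retests at 20 µM and on dose response follow-up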
MLLE-PAM2 inh: inhibitors of microRNA-mediated deadenylation, human PABP1 MLLE binding; GST-MLLE / FITC-PAM2 fluorescence polarization; inhibition, % at 20 µM; actives 0.36% (n = 360,000); AID 588489; in the data active = inhibition above about 35%, passing the limit was not always enough
Large screens that a line does not name were inactive; [ ] = dose if it differs, or a comment. Unless noted, no rule for the calls is given here.

CCOc1ccccc1NC(=O)CSc1nnc(-c2ccncc2)o1	none (no result: PABP FP inh, eIF4E-4G inh, eIF4H inh)
COc1ccc(C(=O)COC(=O)c2cc(S(=O)(=O)NCc3ccccc3)ccc2O)cc1	PABP FP inh active, eIF4H inh active
Cc1cc(C)nc(NN2C(=O)/C(=C/c3ccc(O)cc3)SC2=S)n1	PABP FP inh active, eIF4H inh inconclusive
Cc1cc(C)c2nc(-c3ccccn3)cc(C(=O)n3cccn3)c2c1	PABP FP inh active
COc1cc(CNc2ccc(N3CCCC3)cc2)cc(Cl)c1OC	none
CCc1nc2ccc(C(=O)Nc3cccc(OC)c3)cn2c1N(C)Cc1ccc(OC)cc1	none (no result: PABP FP inh, eIF4E-4G inh, eIF4H inh)
NC(=O)Cn1c(=O)n(Cc2ccco2)c(=O)c2c3c(sc21)CCCCC3	PABP FP inh active, eIF4H inh 97.8
Cc1cccc(NC(=O)Cn2c(=O)n(CC3CCCO3)c(=O)c3ccccc32)c1 (configuration not stated)	none (no result: eIF4E-4G inh)
O=C(Oc1c(CN2CCOCC2)cc(Cl)c2cccnc12)c1ccccc1F	PABP FP inh active, eIF4H inh inconclusive
CCOC(=O)c1cc(-c2ccco2)nc2c1c(C)nn2-c1ccccc1	none
Cc1nc2ccccc2c(=O)n1/N=C/c1ccc(O)c(O)c1O	PABP FP inh active, eIF4H inh 90 (no result: eIF4E-4G inh)
COc1ccc2nc(C)cc(SCC(=O)N/N=C/c3ccc(O)cc3O)c2c1	none
CCNC(=O)C1CCCN(C(=O)c2cc(C)oc2C)CC1 (configuration not stated)	none (no result: PABP FP inh, eIF4E-4G inh, eIF4H inh)
OCCNc1ncnc2c1ncn2[C@H]1CN(Cc2ccncc2)C[C@@H](CO)O1	none (no result: PABP FP inh, eIF4E-4G inh, eIF4H inh)
O=c1ccoc2ccccc12	none (no result: PABP FP inh, eIF4E-4G inh, eIF4H inh)
C=C(C)C(=O)Nc1cccc(C2=NOC3(C2)C[C@@H](C(N)=O)N(C(=O)c2cc([N+](=O)[O-])cc([N+](=O)[O-])c2)C3)c1 (some centres not stated)	none
COc1ccccc1CNC(=O)CSC1=NCCS1	MLLE-PAM2 inh 41
COc1ccc(OC)c(-c2c3cc(O)c(=O)cc-3oc3cc(O)c(O)cc23)c1	eIF4E-4G inh 51.2[fluorescence artefact?], eIF4H inh inconclusive
O=C(CSc1nc(-c2ccccc2)nc2ccccc12)Nc1cccc(C(=O)O)c1	none
C=CCn1c(O)c(N=NC(=S)Nc2cccc(C)c2)c2ccccc21	MLLE-PAM2 inh 42
Oc1ccc(/C=N/N2CCOCC2)c(O)c1O	PABP FP inh active, eIF4H inh 98
CC(C)(C)c1ccc2c(c1)OC(C(=O)N/N=C\c1ccc(-c3cccc(C(=O)O)c3)o1)CO2 (configuration not stated)	PABP FP inh active, eIF4H inh 73
CCCCCCn1ccc(=N)cc1	none
O=C(C[C@@H]1C[C@H]2c3cc(NC(=O)c4cccnc4)ccc3O[C@H]2[C@H](CO)O1)NCc1ccc(Oc2ccccc2)cc1	none (no result: PABP FP inh, eIF4E-4G inh, eIF4H inh)
CCN1/C(=C/c2cccc[n+]2C)Sc2ccc(OC)cc21	none (no result: eIF4E-4G inh)
O=C(COc1ccccc1)Nc1nc(-c2cccnc2)cs1	none (no result: PABP FP inh, eIF4E-4G inh, eIF4H inh)
CCCc1n(CC(O)COCC2CC=CCC2)c2ccccc2[n+]1C (configuration not stated)	PABP FP inh active
CC(=O)c1cnc(N(C)C)s1	none
Cc1ccccc1NC(=O)C1CCN(c2cnccn2)CC1	none
CCOc1cc(CNc2ccc(N3CCCC3)cc2)cc(Cl)c1OC	eIF4E-4G inh 35[fluorescence artefact?]
Cc1ccc(OCC(=O)N/N=C\c2ccc(-c3cccc(C(=O)O)c3)o2)c(C)c1	eIF4H inh 89
Cc1ccnc(NC(=S)NC(=O)/C=C/c2ccco2)c1	none
Cc1cc2nc(-c3ccc(F)cc3)c(CC(C)(C)C)n2c(C)c1Br	none (no result: PABP FP inh, eIF4E-4G inh, eIF4H inh)
CCOC(=O)C1(Cc2cccc(OC)c2)CCCN(Cc2c(C)nn(C(C)C)c2C)C1 (configuration not stated)	eIF4E-4G inh 97.1
NC(=S)NN=Cc1ccc(-c2ccc(S(=O)(=O)Nc3ncccn3)cc2)o1	none (no result: PABP FP inh, eIF4E-4G inh, eIF4H inh)
OCCN1CCN(C(c2cccs2)c2ccc3cccnc3c2O)CC1 (configuration not stated)	eIF4E-4G inh 45.7[fluorescence artefact?] (no result: MLLE-PAM2 inh)
CC(C)(C)c1cc(C(c2cccnc2)N2CCN(CCO)CC2)cc(C(C)(C)C)c1O (configuration not stated)	none
COc1ccc2c(c1)C(C)(Cc1ccc(C(=O)c3ccccc3)cc1)C(=O)N2 (configuration not stated)	none (no result: PABP FP inh, eIF4E-4G inh, eIF4H inh)
CC1(C(=O)Nc2ccc(Cl)c(C(F)(F)F)c2)Cc2c(-c3ccc(C(N)=O)cc3)ccnc2O1 (configuration not stated)	none (no result: PABP FP inh, eIF4E-4G inh, eIF4H inh)
CC(=O)c1nn(-c2cccc(Br)c2)cc1C(=O)c1ccco1	none
Cc1ccc(C)c(-n2sc3ccc(F)cc3c2=O)c1	none (no result: PABP FP inh, eIF4E-4G inh, eIF4H inh)
CC1CC(C)(C)NC(=S)S1 (configuration not stated)	MLLE-PAM2 inh 41.1
CC1C(=O)N(Cc2cn(Cc3ccco3)nn2)CCS(=O)(=O)N1Cc1ccc(-c2cccc(N(C)C)c2)cc1 (configuration not stated)	none (no result: PABP FP inh, eIF4E-4G inh, eIF4H inh)
NC(=S)Nc1ccc(S(=O)(=O)c2ccc(NC(N)=S)cc2)cc1	MLLE-PAM2 inh 43 (no result: eIF4E-4G inh)
COC(=O)c1ccc(COc2ccc(/C=N/Nc3cccc(C(=O)O)c3)cc2)cc1	PABP FP inh active, eIF4H inh 75
C/C(=N\NC(=O)c1cccc(N/N=C(\C)c2ccco2)c1)c1ccco1	PABP FP inh active, eIF4H inh 90
C=CCn1c(O)c(N=NC(=S)Nc2ccccc2F)c2ccccc21	MLLE-PAM2 inh 39
C/C(=N\Nc1ccc(C(=O)c2c(C)cc3ccccn23)cc1[N+](=O)[O-])c1ccc(O)cc1	none
Cc1ccc(CNC(=O)[C@H]2O[C@@H](n3ccc(N)nc3=O)[C@H](O)[C@@H]2O)o1	none (no result: PABP FP inh, eIF4E-4G inh, eIF4H inh)
CCOCCC(=O)Nc1ccc2c(c1)c(=O)n(C)n2-c1ccccc1F	none (no result: PABP FP inh, eIF4E-4G inh, eIF4H inh)
CN=c1scc(-c2cccs2)n1/N=C/c1ccc(O)c(O)c1O	none (no result: PABP FP inh, eIF4H inh)
Cc1ccc(C)n1/N=C1/NC(=O)CS1	PABP FP inh active, eIF4H inh 92
CCCNC(=O)C1(C)CCCN(Cc2ccc(-c3ccccn3)cc2)C1 (configuration not stated)	none (no result: PABP FP inh, eIF4E-4G inh, eIF4H inh)
COC(=O)C1(Cc2ccc(O)c(CC3OC3(C)C)c2)OC(=O)C(O)=C1c1ccc(O)cc1 (configuration not stated)	eIF4E-4G inh 96
CCN1/C(=C/c2ccc3ccccc3[n+]2CC)C=Cc2ccccc21	eIF4E-4G inh 45.6[fluorescence artefact?]
COc1cc2c(ccc3cc(OC)c(OC)c(O)c32)cc1O	PABP FP inh active, eIF4H inh 74
COc1ccc(C(=O)NCCCC2CCCC2)cc1OC1CCN(C(C)C)CC1	none (no result: PABP FP inh, eIF4E-4G inh, eIF4H inh)
CCCC1OC23CCCCC2C(C#N)(C(=N)O3)C1(C#N)C#N (configuration not stated)	PABP FP inh inconclusive, eIF4H inh inconclusive, MLLE-PAM2 inh 58
N#CC1(C#N)COC23CCCCC2C1(C#N)C(=N)O3 (configuration not stated)	PABP FP inh active
Cc1ccc(S(=O)(=O)NCc2ccccc2)cc1C(=O)N1CCN(S(=O)(=O)c2ccccc2F)CC1	none (no result: PABP FP inh, eIF4E-4G inh, eIF4H inh)
CC1OC23CCCCC2C(C#N)(C(=N)O3)C1(C#N)C#N (configuration not stated)	none
C#CCOCCOCCOCCNc1nc(OC)nc(N2CCN(C(=O)[C@H](CCCCN)n3cc(C(N)CO)nn3)CC2)n1 (some centres not stated)	PABP FP inh active, eIF4H inh 60.0 (no result: MLLE-PAM2 inh)
CCN1CC2=C(OC(N)=C(C#N)C2c2cccs2)/C(=C\c2cccs2)C1 (configuration not stated)	PABP FP inh active, eIF4H inh 98
CCOC(=O)C(C)n1ncn2cccc2c1=O (configuration not stated)	eIF4E-4G inh 43[fluorescence artefact?]
NNc1ccc([N+](=O)[O-])c2[nH][nH]c(=O)c12	none (no result: PABP FP inh, eIF4E-4G inh, eIF4H inh)
